# Data taken from PubChem BioAssay (Tox21).
# Where “and” joins values, the source holds several entries; their conditions need not be identical. Identical values can stand only once. The source holds several records for some structures; these can differ, active in one and inactive in another. Calls of active or inactive are those of the source. Entries that show only a call come without a potency. Unless noted, the call rests on the fitted dose curve; in most records, active means well fitted curve in the direction sought with a large enough effect in the repeat runs; inconclusive means weak or mixed curves; inactive means no such curve, though single readings can be large; an effect the other way counts as inactive or inconclusive.
# Legend:
# [1] = qHTS assay to identify small molecule antagonists of the glucocorticoid receptor (GR) signaling pathway - cell viability counter screen (AID 720693); further: nearly all actives have a fitted effect of over 55% in size; further: potency means the concentration at half of the fitted maximal effect
# [2] = qHTS assay for identifying genotoxic compounds that show differential cytotoxicity against isogenic chicken DT40 cell lines with known DNA damage response pathways - wild type cell line (AID 743012); further: nearly all actives have a fitted effect of over 60% in size; further: potency means the concentration at half of the fitted maximal effect
# In short: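 Wild type DT40, 300 cells/well, ~0.5 h settle at 37 C/5% CO2; compounds in DMSO added by pintool; 40 h at 37 C/5% CO2; CellTiter-Glo, 30 min RT; luminescence.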
# [3] = qHTS assay for identifying genotoxic compounds that show differential cytotoxicity against isogenic chicken DT40 cell lines with known DNA damage response pathways - Rev3 mutant cell line (AID 743014); further: nearly all actives have a fitted effect of over 55% in size; further: potency means the concentration at half of the fitted maximal effect
# [4] = qHTS assay for identifying genotoxic compounds that show differential cytotoxicity against isogenic chicken DT40 cell lines with known DNA damage response pathways - Rad54/Ku70 mutant cell line (AID 743015); further: nearly all actives have a fitted effect of over 60% in size; further: potency means the concentration at half of the fitted maximal effect
# [5] = qHTS assay to identify small molecule antagonists of the androgen receptor (AR) signaling pathway - cell viability counter screen (AID 743033; further: nearly all actives have a fitted effect of over 45% in size; further: potency means the concentration at half of the fitted maximal effect)
# [6] = qHTS assay to identify small molecule antagonists of the androgen receptor (AR) signaling pathway using the MDA cell line - cell viability counter screen (AID 743041; further: nearly all actives have a fitted effect of over 45% in size; further: potency means the concentration at half of the fitted maximal effect)
# In short: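 Same-well cytotoxicity was assessed by CellTiter-Fluor in MDA-kb2 AR-luc cells after 16 h of compound treatment under R1881 agonism.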
# [7] = qHTS assay to identify small molecule antagonists of the thyroid receptor (TR) signaling pathway - cell viability counter screen (AID 743064); further: nearly all actives have a fitted effect of over 50% in size; further: potency means the concentration at half of the fitted maximal effect
# In short: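 Same-well viability check: GH3.TRE-Luc cells stimulated with 1 nM T3 alongside test compound for 23.5 h, followed by CellTiter-Fluor fluorescence.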
# [8] = qHTS assay to identify small molecule antagonists of the thyroid receptor (TR) signaling pathway (AID 743065); further: nearly all actives have a fitted effect of over 55% in size; further: potency means the concentration at half of the fitted maximal effect
# In short: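 GH3.TRE-Luc rat pituitary cells (two TREs driving luciferase) were dosed with compound, then stimulated with 1 nM T3 (final) for 23.5 h at 37 C. ONE-Glo luminescence was the read-out, with CellTiter-Fluor fluorescence as the cytotoxicity counter-screen.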
# [9] = system: thyroid hormone receptor (rat, GH3 cells); experiment: qHTS assay to identify small molecule agonists of the thyroid receptor (TR) signaling pathway (AID 743066; calls by dose curve; further: potency means the concentration at half of the fitted maximal effect)
# [10] = qHTS assay to identify small molecule antagonists of the estrogen receptor alpha (ER-alpha) signaling pathway - cell viability counter screen (AID 743074; calls by dose curve;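 further: HEK293 cells carrying ER-alpha-UAS-bla reporter stimulated with 17beta-estradiol; nearly all actives have a fitted effect of over 45% in size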; further: potency means the concentration at half of the fitted maximal effect)
# [11] = qHTS assay to identify small molecule antagonists of the estrogen receptor alpha (ER-alpha) signaling pathway using the BG1 cell line - cell viability counter screen (AID 743081);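 further: compound given together with 17beta-estradiol as the ER stimulus; nearly all actives have a fitted effect of over 45% in size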
# [12] = molecular target: Estrogen receptor (Homo sapiens) (UniProt P03372); experiment: qHTS assay to identify small molecule antagonists of the estrogen receptor alpha (ER-alpha) signaling pathway (AID 743069; active means well fitted curve in the direction sought with a large enough effect in the signal ratio in the repeat runs, not every such curve was filed as active; inconclusive means weak or mixed curves, or effect the other way; inactive means no such curve, though single readings can be large or run the other way; the % refers to the signal ratio; further: potency means the concentration at half of the fitted maximal effect)
# Sequence of Estrogen receptor (Homo sapiens) (P03372 whole entry, looked up): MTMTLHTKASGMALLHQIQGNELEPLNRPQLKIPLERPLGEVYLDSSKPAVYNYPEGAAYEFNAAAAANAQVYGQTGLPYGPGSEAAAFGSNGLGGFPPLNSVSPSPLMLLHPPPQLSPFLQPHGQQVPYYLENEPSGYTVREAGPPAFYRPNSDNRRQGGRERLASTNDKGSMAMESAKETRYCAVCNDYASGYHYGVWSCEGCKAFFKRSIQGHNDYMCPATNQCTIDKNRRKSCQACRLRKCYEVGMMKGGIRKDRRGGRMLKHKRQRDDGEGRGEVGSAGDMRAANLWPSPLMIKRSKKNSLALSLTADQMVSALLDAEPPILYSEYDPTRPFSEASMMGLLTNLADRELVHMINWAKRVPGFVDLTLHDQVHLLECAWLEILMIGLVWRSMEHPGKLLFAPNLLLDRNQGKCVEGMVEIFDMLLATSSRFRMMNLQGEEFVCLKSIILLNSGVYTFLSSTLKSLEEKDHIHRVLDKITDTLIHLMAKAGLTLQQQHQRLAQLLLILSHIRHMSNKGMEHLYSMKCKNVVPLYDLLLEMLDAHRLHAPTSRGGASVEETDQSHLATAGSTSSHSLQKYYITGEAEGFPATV
# In short: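 Reporter cells (ER-alpha-bla, HEK293 background) are conditioned overnight in stripped-serum medium (2% charcoal-stripped FBS). Compound and 17beta-estradiol exposure runs 18 hr at 37C, 5% CO2.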
# [13] = molecular target: Estrogen receptor (Homo sapiens) (UniProt P03372); experiment: qHTS assay to identify small molecule agonists of the estrogen receptor alpha (ER-alpha) signaling pathway (AID 743075; calls by dose curve;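 further: HEK293 GripTite cells with ER-alpha and UAS-driven beta-lactamase reporter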; further: potency means the concentration at half of the fitted maximal effect)
# [14] = molecular target: Estrogen receptor (Homo sapiens) (UniProt P03372); experiment: qHTS assay to identify small molecule agonists of the estrogen receptor alpha (ER-alpha) signaling pathway using the BG1 cell line (AID 743079); further: nearly all actives have a fitted effect of over 20% in size; further: potency means the concentration at half of the fitted maximal effect
# [15] = qHTS assay to identify small molecule antagonists of the estrogen receptor alpha (ER-alpha) signaling pathway using the BG1 cell line (AID 743080; calls by dose curve;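 further: BG1 cells stimulated with 17beta-estradiol alongside compound; nearly all actives have a fitted effect of over 25% in size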; further: potency means the concentration at half of the fitted maximal effect); conditions: BG1Luc4E2 ERE-luciferase antagonist mode, luminescence; activity change, negative = inhibition: at 70.3 µM (top of the series)
# In short: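 Luminescence from a 4×ERE-luciferase reporter in BG1-Luc-4E2 cells served as read-out. Cells, pre-cultured 5 days in stripped-serum phenol-red-free medium, were exposed to compound with 17beta-estradiol co-stimulation for 21.5 h at 37 C.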
# Aromatase (Homo sapiens) = Aromatase (Homo sapiens) (UniProt P11511); experiment: qHTS assay to identify aromatase inhibitors (AID 743083); further: nearly all actives have a fitted effect of over 55% in size; further: potency means the concentration at half of the fitted maximal effect
# Sequence of Aromatase (Homo sapiens) (P11511 whole entry, looked up): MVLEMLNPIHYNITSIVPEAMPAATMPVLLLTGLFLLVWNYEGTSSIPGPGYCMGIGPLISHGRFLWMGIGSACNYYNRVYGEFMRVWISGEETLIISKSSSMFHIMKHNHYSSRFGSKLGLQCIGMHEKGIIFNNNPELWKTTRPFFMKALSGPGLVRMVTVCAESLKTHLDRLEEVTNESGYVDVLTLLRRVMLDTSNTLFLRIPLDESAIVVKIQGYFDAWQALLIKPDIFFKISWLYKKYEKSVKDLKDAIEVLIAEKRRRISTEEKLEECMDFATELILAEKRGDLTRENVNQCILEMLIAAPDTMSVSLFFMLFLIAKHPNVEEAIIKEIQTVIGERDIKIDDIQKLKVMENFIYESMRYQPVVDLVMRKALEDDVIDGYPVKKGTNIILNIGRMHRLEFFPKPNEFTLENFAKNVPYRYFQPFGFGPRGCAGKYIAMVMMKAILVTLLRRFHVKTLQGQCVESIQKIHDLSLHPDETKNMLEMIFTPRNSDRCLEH
# [16] = molecular target: Androgen receptor (Homo sapiens) (UniProt P10275); experiment: qHTS assay to identify small molecule antagonists of the androgen receptor (AR) signaling pathway (AID 743035; active means well fitted inhibition curve with a large enough effect in the signal ratio in the repeat runs, not every such curve was filed as active; inconclusive means weak or mixed curves, or effect the other way; inactive means no such curve, though single readings can be large or run the other way; the % refers to the signal ratio)
# Sequence of Androgen receptor (Homo sapiens) (P10275 whole entry, looked up): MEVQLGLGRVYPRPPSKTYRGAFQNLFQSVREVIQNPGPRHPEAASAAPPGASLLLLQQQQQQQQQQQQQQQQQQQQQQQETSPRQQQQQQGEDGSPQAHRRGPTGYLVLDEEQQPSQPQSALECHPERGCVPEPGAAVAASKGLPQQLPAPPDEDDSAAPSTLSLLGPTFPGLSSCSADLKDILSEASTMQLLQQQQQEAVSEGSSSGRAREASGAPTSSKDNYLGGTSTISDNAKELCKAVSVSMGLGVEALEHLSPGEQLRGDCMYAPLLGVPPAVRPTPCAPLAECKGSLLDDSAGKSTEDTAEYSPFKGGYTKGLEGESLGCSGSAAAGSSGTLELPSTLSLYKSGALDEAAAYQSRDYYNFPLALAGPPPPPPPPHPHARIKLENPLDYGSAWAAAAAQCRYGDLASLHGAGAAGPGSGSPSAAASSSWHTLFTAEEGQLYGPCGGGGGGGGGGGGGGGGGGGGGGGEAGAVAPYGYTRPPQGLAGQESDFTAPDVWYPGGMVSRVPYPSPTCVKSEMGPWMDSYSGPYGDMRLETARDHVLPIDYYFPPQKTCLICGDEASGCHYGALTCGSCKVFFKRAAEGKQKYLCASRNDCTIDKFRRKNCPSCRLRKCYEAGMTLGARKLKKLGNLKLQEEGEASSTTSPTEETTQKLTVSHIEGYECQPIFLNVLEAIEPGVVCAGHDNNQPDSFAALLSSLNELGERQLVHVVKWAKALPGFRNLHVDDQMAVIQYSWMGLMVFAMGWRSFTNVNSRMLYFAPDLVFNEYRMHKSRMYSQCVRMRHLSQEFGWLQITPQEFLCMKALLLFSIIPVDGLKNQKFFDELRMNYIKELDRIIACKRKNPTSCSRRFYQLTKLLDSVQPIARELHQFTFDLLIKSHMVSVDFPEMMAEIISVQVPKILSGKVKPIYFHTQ
# In short: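 Fluorescence from a beta-lactamase FRET substrate (LiveBLAzer B/G, 2 h, room temperature) measured inhibition of R1881-stimulated signaling in GeneBLAzer AR-UAS-bla HEK293 cells exposed to compound for 16 h at 37C.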
# [17] = molecular target: Androgen receptor (Homo sapiens) (UniProt P10275); experiment: qHTS assay to identify small molecule agonists of the androgen receptor (AR) signaling pathway (AID 743036; active means well fitted activation curve with a large enough effect in the signal ratio in the repeat runs, with a control signal flat, not every such curve was filed as active; inconclusive means weak or mixed curves, or effect the other way; inactive means no such curve, though single readings can be large or run the other way; the % refers to the signal ratio)
# In short: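 Agonist activity was scored by beta-lactamase reporter fluorescence in stably transfected HEK293 cells exposed to compounds for 16 h at 37C and 5% CO2. Substrate loading took 2 h at room temperature.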
# [18] = molecular target: Androgen receptor (Homo sapiens) (UniProt P10275); experiment: qHTS assay to identify small molecule agonists of the androgen receptor (AR) signaling pathway using the MDA cell line (AID 743040; further: nearly all actives have a fitted effect of over 20% in size)
# In short: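 Human breast carcinoma MDA-kb2 reporter cells (MMTV-luc, AR/GR elements) were treated for 16 h at 37C in 0% CO2 following a 5 h settling period. Signal was quantified by ONE-Glo luminescence.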
# [19] = molecular target: Androgen receptor (Homo sapiens) (UniProt P10275); experiment: qHTS assay to identify small molecule antagonists of the androgen receptor (AR) signaling pathway using the MDA cell line (AID 743042; further: nearly all actives have a fitted effect of over 55% in size)
# In short: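 MDA-kb2 breast carcinoma cells carrying MMTV-luciferase (AR/GR responsive) were co-treated with compounds and the agonist R1881 for 16 h at 37C. Inhibition read as ONE-Glo luminescence; CellTiter-Fluor fluorescence measured in parallel for cytotoxicity.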
smiles,measurement,setting,value
CC(=O)CC(c1ccccc1)c1c(O)c2ccccc2oc1=O (configuration not stated),Potency,[1],inactive
same,Potency,[2],inactive
same,Potency,[3],inactive
same,Potency,[4],inactive
same,Potency,[5],inactive
same,Potency,[6],inactive
same,Potency,[7],inactive
same,Potency,[8],inactive
same,Potency,[9],inactive
same,Potency,[10],inactive
same,Potency,[11],inactive
C=C(C)C(=O)OCC(C)O (configuration not stated),Potency,[1],inactive
same,Potency,[2],inactive
same,Potency,[3],inactive
same,Potency,[4],inactive
same,Potency,[5],inactive
same,Potency,[6],inactive
same,Potency,[7],inactive
same,Potency,[8],inactive
same,Potency,[9],inactive
same,Potency,[12],inactive
same,Potency,[10],inactive
same,Potency,[13],inactive
same,Potency,[14],inactive
same,Potency,[15],inactive
same,Potency,[11],inactive
same,Potency,Aromatase (Homo sapiens),inactive
COc1ccc(C(Cl)=C(c2ccc(OC)cc2)c2ccc(OC)cc2)cc1,Potency,[1],inactive
same,Potency,[2],23.7 µM (active) and 24.3 µM (active)
same,Potency,[3],29.8 µM (active) and 48.3 µM (active) and 27.3 µM (active)
same,Potency,[4],26.6 µM (active) and 60.8 µM (active) and 24.3 µM (active)
same,Potency,[5],inactive
same,Potency,[6],inactive
same,Potency,[7],inactive
same,Potency,[8],11.9 µM (active) and 6.08 µM (active) and 7.7 µM (active)
same,Potency,[9],inactive
same,Potency,[12],1.51 µM [inconclusive] (active) and 1.54 µM [inconclusive] (active) and 1.23 µM [inconclusive] (active)
same,Potency,[10],inactive
same,Potency,[13],inactive
same,Potency,[14],inactive
same,Potency,[15],18.8 µM (active) and 12.1 µM (active) and 9.69 µM (active)
same,Potency,[11],inactive
same,Potency,Aromatase (Homo sapiens),8.59 µM (active) and 12.2 µM (active)
CCCCCCCCCCCCCCCC[N+](C)(C)Cc1ccccc1,Potency,[1],21.3 µM (active) and 22.6 µM (active) and 35.3 µM (active)
same,Potency,[2],596 nM (active) and 794 nM (active) and 350 nM (active)
same,Potency,[3],750 nM (active) and 631 nM (active) and 783 nM (active)
same,Potency,[4],668 nM (active) and 891 nM (active) and 1.39 µM (active)
same,Potency,[5],16.9 µM (active) and 17.9 µM (active) and 17.7 µM (active)
same,Potency,[6],35.5 µM (active) and 27.8 µM (active)
same,Potency,[7],18.8 µM (active) and 14.1 µM (active) and 24.8 µM (active)
same,Potency,[8],11.9 µM (active) and 8.91 µM (active) and 22.1 µM (active)
same,Potency,[9],inactive
same,Potency,[10],19 µM (active) and 25.3 µM (active) and 31.4 µM (active)
same,Potency,[13],inactive
same,"activity change, negative = inhibition",[15],-23.2% (active)
same,Potency,[11],inactive
same,Potency,Aromatase (Homo sapiens),26.6 µM (active) and 50.1 µM (active) and 27.8 µM (active)
CCOc1ccc(NC(C)=O)cc1,Potency,[1],inactive
same,Potency,[2],inactive
same,Potency,[3],inactive
same,Potency,[4],inactive
same,Potency,[5],inactive
same,Potency,[16],inactive
same,outcome,[17],inactive
same,outcome,[18],inactive
same,Potency,[6],inactive
same,Potency,[19],inactive
same,Potency,[7],inactive
same,Potency,[8],inactive
same,Potency,[9],inactive
same,Potency,[12],inactive
same,Potency,[10],inactive
same,Potency,[13],inactive
same,Potency,[14],inactive
same,Potency,[15],inactive
same,Potency,[11],inactive
same,Potency,Aromatase (Homo sapiens),inactive
CCN(CC)C(=O)c1cccc(C)c1,Potency,[1],inactive
same,Potency,[2],inactive
same,Potency,[3],inactive
same,Potency,[4],inactive
same,Potency,[5],inactive
same,Potency,[6],inactive
same,Potency,[7],inactive
same,Potency,[8],inactive
same,Potency,[9],inactive
same,Potency,[12],inactive
same,Potency,[10],inactive
same,Potency,[13],21.3 µM [inconclusive] (active) and inactive
same,Potency,[14],2.66 µM (active) and inactive
same,Potency,[15],inactive
same,Potency,[11],inactive
same,Potency,Aromatase (Homo sapiens),inactive
Cc1cn([C@H]2C=C[C@@H](CO)O2)c(=O)[nH]c1=O,Potency,[1],inactive
same,Potency,[2],inactive
same,Potency,[3],inactive
same,Potency,[4],inactive
same,Potency,[5],inactive
same,Potency,[6],inactive
same,Potency,[7],inactive
same,Potency,[8],inactive
same,Potency,[9],inactive
same,Potency,[10],inactive
same,Potency,[11],inactive
same,Potency,Aromatase (Homo sapiens),inactive
CCCCNC(=O)NS(=O)(=O)c1ccc(C)cc1,Potency,[1],inactive
same,Potency,[2],inactive
same,Potency,[3],inactive
same,Potency,[4],inactive
same,Potency,[5],inactive
same,Potency,[6],inactive
same,Potency,[7],inactive
same,Potency,[8],inactive
same,Potency,[9],inactive
same,Potency,[10],inactive
same,Potency,[11],inactive
same,Potency,Aromatase (Homo sapiens),inactive
Oc1ccccc1,Potency,[1],inactive
same,Potency,[2],inactive
same,Potency,[3],inactive
same,Potency,[4],inactive
same,Potency,[5],inactive
same,Potency,[6],inactive
same,Potency,[7],inactive
same,Potency,[10],inactive
same,Potency,[11],inactive
same,Potency,Aromatase (Homo sapiens),inactive
F[B-](F)(F)F,Potency,[1],inactive
same,Potency,[2],inactive
same,Potency,[3],inactive
same,Potency,[4],inactive
same,Potency,[5],inactive
same,Potency,[6],inactive
same,Potency,[7],inactive
same,Potency,[8],inactive
same,Potency,[9],inactive
same,Potency,[10],inactive
same,Potency,[11],inactive
same,Potency,Aromatase (Homo sapiens),inactive
Nc1ccc(S(N)(=O)=O)cc1,Potency,[1],inactive
same,Potency,[2],inactive
same,Potency,[3],68.9 µM (active) and inactive
same,Potency,[4],inactive and 61.4 µM (active)
same,Potency,[5],inactive
same,Potency,[6],inactive
same,Potency,[7],inactive
same,Potency,[8],inactive
same,Potency,[9],inactive and 9.74 µM (active)
same,Potency,[10],inactive
same,Potency,[11],inactive
same,Potency,Aromatase (Homo sapiens),inactive
CS(=O)(=O)OCCCCOS(C)(=O)=O,Potency,[1],inactive
same,Potency,[2],inactive
same,Potency,[3],inactive
same,Potency,[4],inactive
same,Potency,[5],inactive
same,Potency,[6],inactive
same,Potency,[7],inactive
same,Potency,[12],inactive
same,Potency,[10],inactive
same,Potency,[13],inactive
same,Potency,[14],11.9 µM (active) and inactive
same,Potency,[15],inactive
same,Potency,[11],inactive
same,Potency,Aromatase (Homo sapiens),inactive
CN(C)C(=S)SC(=S)N(C)C,Potency,[1],inactive
same,Potency,[2],944 nM (active) and 1.11 µM (active) and 172 nM (active)
same,Potency,[3],1.19 µM (active) and 886 nM (active) and 96.9 nM (active)
same,Potency,[4],750 nM (active) and 789 nM (active) and 96.9 nM (active)
same,Potency,[5],7.56 µM (active) and 1.42 µM (active) and 2.75 µM (active)
same,Potency,[6],6.99 µM (active) and 6.27 µM (active) and 1.22 µM (active)
same,Potency,[7],2.11 µM (active) and 1.98 µM (active) and 433 nM (active)
same,Potency,[8],1.68 µM (active) and 1.57 µM (active) and 306 nM (active)
same,Potency,[9],inactive
same,Potency,[10],inactive and 49 µM (active)
same,Potency,[11],inactive
same,Potency,Aromatase (Homo sapiens),2.98 µM (active) and 994 nM (active) and 243 nM (active)
